# Data: PubChem BioAssay (Tox21)
# Inconclusive results are not listed. Entries that show only a call come without a potency. The source made the active and inactive calls. Unless noted, calls follow the shape of the full dose curve.
# Tests used:
# [1] = qHTS assay to identify small molecule agonists of the vitamin D receptor (VDR) signaling pathway - cell viability counter screen (AID 743224; active = well fitted curve in the direction sought with a large enough effect in the repeat runs; an effect the other way counts as inactive or inconclusive; also: series mostly up to about 63 µM; nearly all actives have a fitted effect of over 50% in size)
# How it was run: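 Here cell health was gauged by luminescent ATP detection (CellTiter-Glo, 30 min RT) in VDR-bla cells that had been incubated with test compounds for 16 h at 37C and 5% CO2.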
# [2] = qHTS assay to identify small molecule agonists of the NFkB signaling pathway (AID 1159509; active = well fitted curve in the direction sought with a large enough effect in the signal ratio in the repeat runs, not every such curve was filed as active; the % refers to the signal ratio; also: series mostly up to about 61 µM)
# How it was run: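 ME-180 NFkB-bla, 2,000 cells/well, overnight plating; cpd pinned in DMSO, 5 h 37 C; B/G FRET substrate 1.5 h RT; ex 405, em 460/530 nm.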
# [3] = qHTS assay to identify small molecule agonists of the NFkB signaling pathway - cell viability counter screen (AID 1159515); also: series mostly up to about 61 µM; nearly all actives have a fitted effect of over 55% in size
# How it was run: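 5 hr compound treatment of NFkB-bla ME-180 cells (2,000/well, seeded overnight beforehand), followed by reporter substrate for 1.5 hr. CellTiter-Glo added afterward; luminescence after 30 min RT.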
# [4] = qHTS assay to identify small molecule agonists of the endoplasmic reticulum stress response signaling pathway (AID 1159516; active = well fitted activation curve with a large enough effect in the signal ratio in the repeat runs, not every such curve was filed as active; the % refers to the signal ratio)
# How it was run: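 Reporter HeLa cells (ESRE-beta-lactamase) underwent 5 hr compound incubation at 37 C and 5% CO2 in quantitative HTS format. Detection followed 2 hr of FRET substrate loading at room temperature.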
# [5] = qHTS assay to identify small molecule agonists of the endoplasmic reticulum stress response signaling pathway - cell viability counter screen (AID 1159517);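 also: HeLa cells carrying an ER stress response element beta-lactamase reporter; series mostly up to about 61 µM; nearly all actives have a fitted effect of over 50% in size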
# How it was run: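 ESRE-bla HeLa cells, 1,500 per well, seeded overnight then treated with compounds for 5 hr at 37 C. After the beta-lactamase read, viability in the same wells is measured by CellTiter-Glo luminescence after 30 min at room temperature.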
# [6] = qHTS assay to identify small molecule antagonists of the retinoid-related orphan receptor gamma (ROR-gamma) signaling pathway - cell viability counter screen (AID 1159520; active = well fitted curve in the direction sought with a large enough effect in the repeat runs; an effect the other way counts as inactive or inconclusive; also: nearly all actives have a fitted effect of over 50% in size)
# How it was run: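 Tet-on ROR gamma CHO cells were given compounds for 2 hr, then doxycycline hyclate at 1 uM final, and incubated 16 hr at 37 C. Viability was measured as ATP content by CellTiter-Glo luminescence.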
# [7] = molecular target: Nuclear receptor ROR-gamma (Homo sapiens) (UniProt P51449); assay: qHTS assay to identify small molecule antagonists of the retinoid-related orphan receptor gamma (ROR-gamma) signaling pathway (AID 1159521; active = well fitted curve in the direction sought with a large enough effect in the repeat runs; an effect the other way counts as inactive or inconclusive; also: nearly all actives have a fitted effect of over 50% in size; also: potency is read from the fitted curve at half-maximal effect)
# How it was run: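 CHO cells expressing RORγ under a TET-on promoter, luciferase under RORE control. Dox 1 uM final, 16 h; compounds added 2 h prior. Luminescence decrease measured.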
# [8] = qHTS assay to identify small molecule agonists of the AP-1 signaling pathway - cell viability counter screen (AID 1159525); also: nearly all actives have a fitted effect of over 55% in size
# How it was run: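 AP-1-bla ME-180 cells in Opti-MEM with 0.5% dialyzed FBS, compound exposure 5 h at 37 C in 15-point titration. Viability read in the same wells as ATP content by CellTiter-Glo luminescence, normalised to tetra-n-octylammonium bromide and DMSO controls.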
# [9] = qHTS assay to identify small molecule agonists of the AP-1 signaling pathway (AID 1159526)
# [10] = qHTS assay to identify small molecule antagonists of the vitamin D receptor (VDR) signaling pathway - cell viability counter screen (AID 743225; active = well fitted curve in the direction sought with a large enough effect in the repeat runs; an effect the other way counts as inactive or inconclusive; also: nearly all actives have a fitted effect of over 50% in size)
# How it was run: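 Luminescent cell viability (CellTiter-Glo) in VDR-bla HEK 293T cells after 16 h compound exposure at 37C in the presence of 3 nM final 1-alpha,25-dihydroxy vitamin D3.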
SMILES,Potency [1],outcome [2],outcome [3],outcome [4],outcome [5],outcome [6],Potency [7],Potency [8],outcome [9],Potency [10]
CCCCCOC(=O)CCCCC,inactive,inactive,inactive,inactive,inactive,inactive,inactive,inactive,inactive,
CCOC(=O)c1ccc(C)cc1,inactive,inactive,inactive,inactive,inactive,inactive,inactive,inactive,inactive,inactive
Cc1c(NC(C)C)c(=O)n(-c2ccccc2)n1C,inactive,inactive,inactive,inactive,inactive,inactive,inactive,inactive,inactive,
CCCCOCCOCCOCCCC,inactive,inactive,inactive,inactive,inactive,inactive,inactive,inactive,inactive,
OCCCC1CCCCC1,inactive,inactive,inactive,inactive,inactive,inactive,inactive,inactive,inactive,
O=C(O)Cc1ccc(CCNS(=O)(=O)c2ccc(Cl)cc2)cc1,inactive,inactive,inactive,inactive,inactive,inactive,inactive,inactive,inactive,
O=C(c1ccccc1)C1CCCCC1,,inactive,inactive,inactive,inactive,inactive,inactive,inactive,inactive,
CCOC(C)(C)C,inactive,inactive,inactive,inactive,inactive,inactive,inactive,inactive,inactive,
CCn1nc(C(=O)O)c(=O)c2cc3c(cc21)OCO3,inactive,inactive,inactive,inactive,inactive,inactive,inactive,inactive,inactive,
c1ccc(CC2=NCCN2)cc1,inactive,inactive,inactive,inactive,inactive,inactive,inactive,inactive,inactive,
CC(C)CCCC(C)N (stereo not drawn),,inactive,inactive,inactive,inactive,inactive,inactive,inactive,inactive,
COc1nc(N)nc2c1ncn2[C@@H]1O[C@H](CO)[C@@H](O)[C@@H]1O,inactive,inactive,inactive,inactive,inactive,inactive,inactive,inactive,inactive,
NC(=O)COCCN1CCN(C(c2ccccc2)c2ccc(Cl)cc2)CC1 (stereo not drawn),inactive,inactive,inactive,inactive,inactive,inactive,2660 nM (active),inactive,inactive,inactive
Nc1c[n+](N2CCOCC2)no1,inactive,inactive,inactive,inactive,inactive,inactive,inactive,inactive,inactive,inactive
O=C(O)CCCl,inactive,inactive,inactive,inactive,inactive,inactive,inactive,inactive,inactive,inactive
NS(=O)(=O)c1cc(C(=O)NN2C[C@H]3[C@H]4CCC(C4)[C@H]3C2)ccc1Cl,inactive,inactive,inactive,inactive,inactive,inactive,inactive,inactive,inactive,
COC(=O)CCSCCC(=O)OC,inactive,inactive,inactive,inactive,inactive,inactive,inactive,inactive,inactive,
COc1ccc2c(c1)c(CC(=O)OCC(=O)O)c(C)n2C(=O)c1ccc(Cl)cc1,inactive,inactive,inactive,inactive,inactive,inactive,inactive,inactive,inactive,
Cn1c(N)c(N=O)c(=O)n(C)c1=O,inactive,inactive,inactive,inactive,inactive,inactive,inactive,inactive,inactive,
O=C1CC2CC1C1CCCC21 (stereo not drawn),inactive,inactive,inactive,inactive,inactive,inactive,inactive,inactive,inactive,
CC(C)OC(=O)c1ccccc1,inactive,inactive,inactive,inactive,inactive,inactive,inactive,inactive,inactive,
CN1CCN(c2cc3c(cc2F)c(=O)c(C(=O)O)cn3-c2ccc(F)cc2)CC1,inactive,inactive,inactive,inactive,inactive,inactive,inactive,inactive,inactive,
CC(C)c1cc2c(cc1S(=O)(=O)O)[C@@]1(C)CCC[C@@](C)(C(=O)O)[C@@H]1CC2,inactive,inactive,inactive,inactive,inactive,inactive,inactive,inactive,inactive,
N=C(N)c1ccccc1,inactive,inactive,inactive,inactive,inactive,inactive,inactive,inactive,inactive,
O=c1cc(CO)occ1O,inactive,inactive,inactive,inactive,inactive,inactive,inactive,inactive,inactive,inactive
